The term inhibition denotes the percentage by which the read-out fell short of the control.

This is an account of results in PubChem BioAssay.

Assay [1] deals with TRPC4 beta (transient receptor potential cation channel C4), mouse. Put plainly: TRPC4 cation channel opening, retest – cell-based, Fluo4 calcium, HEK293 TRPC4beta/mu-opioid, duplicates, 10 µM, confirmation (AID 2426;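 active = fluorescence ratio normalized to control raised more than 50% in primary screen plus both repeat runs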). As to conditions: Fluo4 calcium fluorescence, at 10 µM; stronger effect = higher value.
Assay [2] has as its system transient receptor potential cation channel C4 beta (TRPC4), mouse. Put plainly: TRPC4 cation channel opening, second retest – cell-based, second round, Fluo4, HEK293 TRPC4beta/mu-opioid, 1 µM, confirmation (AID 2461;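 active = primary screen active and over 50% activation in each of two duplicate runs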). As to conditions: Fluo4 calcium fluorescence, at 1 µM; stronger effect = higher value.
Assay [3] concerns TRPC4 (transient receptor potential cation channel C4 beta), mouse. Put plainly: potentiation of DAMGO EC20 TRPC4 response – cell-based, second round, Fluo-4, HEK293 TRPC4beta/mu-opioid, 1 µM, confirmation (AID 2554;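 active = primary screen hit whose fluorescence ratio, in both repeats, exceeds the weak agonist control mean by 3 SD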). As to conditions: DAMGO EC20, Fluo-4 calcium flux, at 1 µM; stronger effect = higher value. For orientation: A change in cytosolic calcium serves as a functional read-out for many receptors and channels.

Assay [4] has as its system TRPC4 beta (transient receptor potential cation channel C4), mouse. Put plainly: potentiation of DAMGO EC20 TRPC4 response – cell-based, Fluo-4, HEK293 TRPC4beta/mu-opioid, confirmation (AID 2555;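 active = primary screen hit whose calcium fluorescence ratio, in both repeats, exceeds the weak agonist control mean by 3 SD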). As to conditions: DAMGO EC20, Fluo-4 calcium flux, at 10 µM; stronger effect = higher value.
For assay [5], the target named is Short transient receptor potential channel 4 (Mus musculus) (UniProt Q9QUQ5). Put plainly: blockers of DAMGO-evoked TRPC4 calcium flux – cell-based, Fluo4, HEK293 TRPC4beta/mu-opioid, confirmation (AID 2636). As to conditions: at 10 µM; stronger effect = higher value.
Chain of Short transient receptor potential channel 4 (Mus musculus) (Q9QUQ5 whole entry, looked up): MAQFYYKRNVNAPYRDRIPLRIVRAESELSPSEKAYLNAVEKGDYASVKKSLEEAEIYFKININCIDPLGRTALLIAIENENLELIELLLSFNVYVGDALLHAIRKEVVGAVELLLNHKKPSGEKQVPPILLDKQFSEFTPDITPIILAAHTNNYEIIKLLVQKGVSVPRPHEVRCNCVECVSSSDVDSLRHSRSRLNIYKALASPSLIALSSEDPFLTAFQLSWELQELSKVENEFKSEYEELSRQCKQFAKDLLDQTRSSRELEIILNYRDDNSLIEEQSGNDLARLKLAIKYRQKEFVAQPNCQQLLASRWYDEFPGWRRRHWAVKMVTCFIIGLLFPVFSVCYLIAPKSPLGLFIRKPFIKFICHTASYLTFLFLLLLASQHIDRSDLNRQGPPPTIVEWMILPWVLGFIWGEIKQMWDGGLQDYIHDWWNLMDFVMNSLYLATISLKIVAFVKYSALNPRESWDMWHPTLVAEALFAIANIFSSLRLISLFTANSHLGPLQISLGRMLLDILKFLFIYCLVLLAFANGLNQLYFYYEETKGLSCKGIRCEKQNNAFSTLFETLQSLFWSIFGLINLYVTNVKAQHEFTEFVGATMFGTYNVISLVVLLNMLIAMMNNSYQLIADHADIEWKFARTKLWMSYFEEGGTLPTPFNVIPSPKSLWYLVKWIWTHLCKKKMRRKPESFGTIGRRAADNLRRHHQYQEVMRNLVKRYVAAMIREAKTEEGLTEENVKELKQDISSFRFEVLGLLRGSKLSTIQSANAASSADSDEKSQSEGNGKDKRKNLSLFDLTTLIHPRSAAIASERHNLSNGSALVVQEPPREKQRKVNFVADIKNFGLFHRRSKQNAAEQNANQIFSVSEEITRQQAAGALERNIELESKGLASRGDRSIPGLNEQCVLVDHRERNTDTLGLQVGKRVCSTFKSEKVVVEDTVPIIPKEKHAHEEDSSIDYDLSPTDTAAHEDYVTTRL
For assay [6] the target is unchanged. Put plainly: blockers of DAMGO-evoked TRPC4 calcium flux – cell-based, second round, Fluo4, HEK293 TRPC4beta/mu-opioid, 1 µM, confirmation (AID 2637;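 active = calcium signal ratio cut to more than 3 SD under the fully stimulated control mean yet still positive, in both repeats and the primary screen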). The settings on record: at 1 µM; stronger effect = higher value.
For assay [7] the target is unchanged. Put plainly: calcium entry via TRPC4 opening agents – cell-based, HEK293 TRPC4/mu-opioid, Fluo-4 calcium, dose response (AID 434937;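 active = primary screen activator hit with a dose response curve and TRPC4 channel activation at any tested dose; inactive = no activation, no dose response, or not a primary hit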).
For assay [8] the target is unchanged. Put plainly: potentiation of DAMGO-evoked TRPC4 calcium signal – cell-based, HEK293 TRPC4/mu-opioid, Fluo-4 calcium, EC20 DAMGO, dose response (AID 434941;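 active = earlier screen potentiator hit that boosts the TRPC4 ion channel at some dose, with a dose response; inactive = no potentiation, no dose response, or not a prior hit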;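 also: calcium entry triggered by an EC20 dose of DAMGO at the co-expressed mu-opioid receptor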).
Assay [9] shares this target. Put plainly: block of DAMGO-driven TRPC4 calcium entry – cell-based, HEK293 TRPC4/mu-opioid, Fluo-4 calcium, dose response (AID 434942;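 active = primary screen inhibitor hit that blocks the TRPC4 channel at some tested dose, yielding a dose curve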).
Assay [10] addresses Short transient receptor potential channel 6 (Mus musculus) (UniProt Q61143). Put plainly: TRPC6 blockade by TRPC4 inhibitor hits – cell-based, HEK293, membrane potential dye, duplicate, selectivity assay for TRPC4 inhibitor project, confirmation (AID 434948;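 active = active in primary screen and both duplicates, each dropping signal beyond three positive-control SD with fluorescence still positive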). As to conditions: HEK293 TRPC6, membrane potential dye fluorescence, at 10 µM, stimulated with maximal-effect acetylcholine; stronger effect = higher value.

Assay [11] has the same target. Put plainly: TRPC6 opening by TRPC4 activator hits – cell-based, HEK293, membrane potential dye, duplicate, selectivity assay for TRPC4 activator project, confirmation (AID 434950;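 active = membrane potential signal rise above negative control mean plus 3 SD in both duplicates, also active in the earlier TRPC4 screen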). As to conditions: HEK293 TRPC6, membrane potential fluorescence, at 10 µM; activation: stronger effect = higher value; outcome: activation.
Assay [12] shares this target. Put plainly: positive modulators of mouse TRPC6 channel – HEK293 cells, membrane potential dye, duplicate, selectivity assay for TRPC4 potentiator project, confirmation (AID 434952;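 active = compound raising the membrane signal above positive-control mean plus 3 SD in both repeats, and a primary screen hit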). The settings on record: HEK293 TRPC6, membrane potential dye fluorescence, at 10 µM, maximal acetylcholine added after compound; stronger effect = higher value.
Assay [13] deals with Short transient receptor potential channel 4 (Mus musculus) (UniProt Q9QUQ5). Put plainly: calcium flux activators in TRPC4/5HT1a cells, counter-screen for TRPC4 activator project, cell-based, second counter screen, HEK293 TRPC4/5HT1a, Fluo-4 (AID 434977;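 active = calcium signal rise above buffer-control mean plus 5 SD in both duplicates, and also a hit in the primary screen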). As to conditions: Fluo-4 calcium flux, at 10 µM; stronger effect = higher value.
Assay [14] is described as follows: serotonin-gated TRPC4 signal block – cell-based, second counter screen, HEK293 TRPC4/5HT1a, Fluo-4, counter-screen for TRPC4 inhibitor project, confirmation (AID 434978;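 active = primary screen active whose calcium signal fell more than 3 SD beyond the full-serotonin control mean in both duplicate plates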;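 as to outcome: serotonin given first at submaximal then at maximal dose after compound preincubation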). As to conditions: Fluo-4 calcium flux, at 10 µM, serotonin added to trigger calcium flux; stronger effect = higher value.
Assay [15] relates to TRPC4 (mouse), co-expressed with 5HT1a in HEK293. Put plainly: enhancement of serotonin-evoked TRPC4 response – cell-based, second counter screen, HEK293 TRPC4/5HT1a, Fluo-4, counter-screen for TRPC4 potentiator project, confirmation (AID 434979;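 active = signal rise over 3 SD above mean of control wells given weak agonist, in both repeats and first screen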). As to conditions: Fluo-4 calcium flux, at 10 µM, serotonin added at its EC20 dose; stronger effect = higher value.
The nature of assay [16]: nonspecific calcium rise without TRPC4 – cell-based, HEK293 mu-opioid receptor line, counter-screen for TRPC4 activator project, confirmation (AID 449723;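 active = hit in primary screen, with calcium signal over 5 SD above buffer well mean in both duplicates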;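 also: counter screen cells carry the mu-opioid receptor alone and lack TRPC4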). The settings on record: HEK293 mu-opioid cells, Fluo-4 calcium fluorescence, at 10 µM; stronger effect = higher value. On the technique in general: Counterscreens check selectivity or assay interference.
Assay [17] can be described thus: nonspecific potentiation of DAMGO calcium response – cell-based, HEK293 mu-opioid receptor line, counter-screen for TRPC4 allosteric potentiator project, confirmation (AID 449724;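 active = calcium signal rise more than 3 SD above the low-dose agonist control mean, in both duplicate plates and the primary screen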;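 also: HEK293 cells carrying mu-opioid receptor only with no TRPC4 channel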). As to conditions: HEK293 mu-opioid receptor cells, Fluo-4 calcium flux, at 10 µM, compound added before EC20 DAMGO stimulus; stronger effect = higher value.

For part of these data: Measured potencies and affinities stand elsewhere. Activity calls are given as the source filed them.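 The calls were made as follows, unless noted: active = calcium signal cut by more than 3 SD below the full-agonist control yet still positive, in both repeats and the earlier primary screen; inactive = the rest.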

Chain of Short transient receptor potential channel 6 (Mus musculus) (Q61143 whole entry, looked up): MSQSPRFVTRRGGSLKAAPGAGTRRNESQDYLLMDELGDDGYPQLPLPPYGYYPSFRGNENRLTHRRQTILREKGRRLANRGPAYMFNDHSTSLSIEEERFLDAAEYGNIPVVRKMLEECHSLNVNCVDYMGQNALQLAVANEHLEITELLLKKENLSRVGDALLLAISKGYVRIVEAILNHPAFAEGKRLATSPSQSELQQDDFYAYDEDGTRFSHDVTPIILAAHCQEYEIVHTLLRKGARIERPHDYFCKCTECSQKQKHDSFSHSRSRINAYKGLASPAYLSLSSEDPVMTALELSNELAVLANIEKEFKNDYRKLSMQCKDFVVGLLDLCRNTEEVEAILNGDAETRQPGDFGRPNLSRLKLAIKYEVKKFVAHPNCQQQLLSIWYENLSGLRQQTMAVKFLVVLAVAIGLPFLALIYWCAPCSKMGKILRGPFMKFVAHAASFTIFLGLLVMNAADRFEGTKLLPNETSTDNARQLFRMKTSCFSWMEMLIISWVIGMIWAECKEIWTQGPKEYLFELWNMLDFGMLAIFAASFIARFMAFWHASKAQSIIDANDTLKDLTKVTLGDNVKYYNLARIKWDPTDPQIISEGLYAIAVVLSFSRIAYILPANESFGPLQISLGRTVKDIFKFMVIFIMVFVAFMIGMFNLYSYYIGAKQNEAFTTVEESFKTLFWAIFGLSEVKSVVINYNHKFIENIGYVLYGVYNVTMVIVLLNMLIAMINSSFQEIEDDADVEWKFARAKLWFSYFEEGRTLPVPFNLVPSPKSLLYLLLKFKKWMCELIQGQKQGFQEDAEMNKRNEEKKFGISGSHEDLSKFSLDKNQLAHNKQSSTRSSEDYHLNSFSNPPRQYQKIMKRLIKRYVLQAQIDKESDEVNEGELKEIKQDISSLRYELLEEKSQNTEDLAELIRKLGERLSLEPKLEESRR

Turning to `O=C(O)c1ccc(NC(=O)c2cn(-c3ccccc3)nc2-c2ccc(Br)cc2)cc1`, the result in [1], in assay [2], in [3], in assay [4], in [5] and in [6] was inactive. Further, the result in assay [7], in [8], in assay [9], in assay [10], in [11] and in assay [12] was inactive. For the same compound, the result in [13], in assay [14], in assay [15], in [16] and in [17] was inactive.

As to `CCOc1ccc(Nc2nc(Cc3nnc(SCC(=O)c4ccc(C)cc4)o3)cs2)cc1`, the result in assay [1], in [2], in [3], in [4], in [5] and in [6] was inactive. Moreover, the outcome in [7], in [8], in [9], in [10], in assay [11] and in assay [12] was inactive. The outcome in assay [13], in assay [14], in assay [16] and in assay [17] was inactive. In addition, the potentiation in assay [15] was 8.2% (active).

Turning to `CCOC(=O)CC(NC(=O)c1cc2cc(Br)ccc2oc1=O)c1cccc([N+](=O)[O-])c1` (stereo not given), the result in assay [1], in [2], in assay [3], in assay [4], in assay [5] and in assay [6] was inactive. For the same compound, the result in [7], in assay [8], in assay [9], in assay [10], in assay [11] and in assay [12] was inactive. In addition, the outcome in [13], in [14], in [16] and in assay [17] was inactive. The potentiation in assay [15] is 15.9% (active).

For the compound `CCNc1nc(NC(C)(C)C)nc(N2CCCC2)n1`, the outcome in assay [1], in assay [2], in assay [3], in [4], in assay [6] and in assay [7] was inactive. The outcome in assay [8], in assay [9], in assay [10], in [11], in assay [12] and in [13] was inactive. Moreover, the result in assay [15], in assay [16] and in assay [17] was inactive. For the same compound, the inhibition in [5] is 77% (active); in assay [14], 41.2% (active).

Regarding `Cc1ccc(-c2cc(C(=O)NCCCN3CCCC3)c3ccccc3n2)cc1C`, the result in assay [1], in assay [2], in [3], in assay [4], in assay [5] and in [6] was inactive. Besides, the result in [7], in assay [8], in assay [9], in assay [10], in assay [11] and in assay [12] was inactive. In addition, the outcome in assay [13], in assay [14], in [16] and in assay [17] was inactive. The potentiation in assay [15] was 17.7% (active).

On to `CC(=O)c1ccc(OCC(O)CN2CCN(S(=O)(=O)c3c(C)cc(C)cc3C)CC2)cc1` (stereo not given), for which the outcome in assay [1], in assay [2], in assay [5], in [6], in assay [7] and in [8] was inactive. In addition, the result in [9], in assay [10], in [11], in [12], in [13] and in assay [14] was inactive. Besides, the result in assay [16] and in assay [17] was inactive. Also, the potentiation was 20% (active) in assay [3], 23% (active) in [4] and 27.2% (active) in assay [15].

As to `COc1ccc(-n2ncc3c(N4CCc5ccccc54)ncnc32)cc1`, the result in assay [1], in assay [2], in assay [3], in [4], in assay [5] and in assay [6] was inactive. Moreover, the result in assay [7], in [8], in [9], in assay [10], in [11] and in assay [12] was inactive. The outcome in [13], in [14], in [15], in assay [16] and in assay [17] was inactive.

Consider `CCc1cc(=O)oc2c(CNCc3ccccc3F)c(O)c(Cl)cc12`, for which the result in assay [1], in [2], in assay [3], in [4], in [5] and in assay [6] was inactive. Moreover, the outcome in assay [7], in assay [8], in assay [9], in [10], in assay [11] and in assay [12] was inactive. Moreover, the result in [13], in assay [14], in assay [15], in [16] and in assay [17] was inactive.

Turning to `CN(C)CCCn1c(=O)n(CCc2ccccc2)c(=O)c2c3c(sc21)CCCCC3`, the outcome in assay [1], in assay [2], in assay [3], in assay [4], in assay [5] and in assay [6] was inactive. For the same compound, the result in assay [7], in [8], in assay [9], in assay [10], in assay [11] and in assay [12] was inactive. For the same compound, the outcome in assay [13], in assay [14], in assay [15], in assay [16] and in [17] was inactive.

Turning to `Cc1ccc(S(=O)(=O)Nc2ccc(N=Nc3ccc(O)cc3)cc2)cc1`, the outcome in assay [1], in [2], in assay [3], in assay [4], in assay [5] and in assay [6] was inactive. The result in [7], in assay [8], in assay [9], in assay [10], in [11] and in assay [12] was inactive. Besides, the result in assay [13], in assay [14], in assay [15], in assay [16] and in assay [17] was inactive.

Turning to `COc1ccc(C(=O)/C=C/C(=O)N(CC(=O)NC2CCCCC2)CC2CCCO2)c(O)c1` (stereo not given), the outcome in assay [1], in assay [2], in assay [3], in [4], in assay [5] and in assay [6] was inactive. For the same compound, the outcome in assay [7], in assay [8], in assay [9], in assay [10], in [11] and in [12] was inactive. Besides, the outcome in assay [13], in assay [14], in assay [15], in assay [16] and in assay [17] was inactive.

As for `CSc1ccc(/C=N\NC(=O)CC(=O)NC(C)C)cc1`, the result in assay [1], in assay [2], in [3], in assay [4], in [5] and in assay [6] was inactive. The result in assay [7], in assay [8], in assay [9], in [10], in assay [11] and in [12] was inactive. Besides, the outcome in assay [13], in [14], in assay [15], in assay [16] and in assay [17] was inactive.

Take `Cc1cc(N2CCN(C)CC2)n2cc(-c3ccc(F)cc3)nc2n1`: the result in [1], in assay [2], in [4], in [5], in [6] and in assay [7] was inactive. Besides, the outcome in assay [8], in assay [9], in [10], in assay [11], in assay [12] and in assay [13] was inactive. Further, the outcome in assay [14], in assay [16] and in assay [17] was inactive. In addition, the potentiation is 11% (active) in [3] and 26.1% (active) in [15].

Turning to `C=CCn1c(SCCN2CCCC2)nc2c([nH]c3ccccc32)c1=O`, the result in [1], in [2], in [4], in assay [5], in [6] and in assay [7] was inactive. In addition, the result in assay [8], in assay [9], in [10], in assay [11], in [12] and in assay [13] was inactive. The result in assay [14], in [15], in assay [16] and in assay [17] was inactive. Also, the potentiation in [3] was 21% (active).

Take `Cn1ncc(C#N)c1/N=C/N(Cc1ccccc1)Cc1ccccc1`: the outcome in assay [1], in assay [2], in [3], in [4], in [5] and in assay [6] was inactive. In addition, the result in [7], in assay [8], in assay [9], in [10], in assay [11] and in assay [12] was inactive. Besides, the outcome in assay [13], in [14], in assay [15], in assay [16] and in [17] was inactive.
